Experimental data taken from PubChem BioAssay (NCI).
Compounds without any hit were thinned out: in the full panel of roughly 83,000, 20% have a hit.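 96-well plates, one dose, 48 hours. Percent growth reported; active if below 10.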 Active and inactive are the calls of the source.

Tests used:
Assay in all cases: NCI-60 one-dose screen, 48 h (100 = growth as untreated, 0 = no growth, -100 = all killed)
Details in all cases: 10 µM unless noted
[1] = tested on: HCT-15 colon
[2] = tested on: HT29 colon
[3] = tested on: SNB-75 CNS
[4] = tested on: SNB-19 CNS
[5] = tested on: U251 CNS
[6] = tested on: PC-3 prostate
[7] = tested on: SK-MEL-5 melanoma
[8] = tested on: UACC-62 melanoma
[9] = tested on: LOX IMVI melanoma
[10] = tested on: SK-MEL-28 melanoma
[11] = tested on: EKVX NSCLC
[12] = tested on: SN12C renal
[13] = tested on: UO-31 renal
[14] = tested on: TK-10 renal
[15] = tested on: CAKI-1 renal
[16] = tested on: A498 renal
[17] = tested on: CCRF-CEM leukemia
[18] = tested on: MOLT-4 leukemia
[19] = tested on: ACHN renal

Measured: growth

Cc1cccc(Cl)c1NC(=O)c1cnc(Nc2cc(N3CCOCC3)cc(N3CCOCC3)c2)s1
inactive: [1] 22.2% | [4] 47.4% | [5] 54.6% | [6] 45.7% | [7] 65.1% | [8] 41.6% | [10] 63.6% | [11] 33.1% | [12] 30% | [17] 63.2% | [18] 27.8%
active: [2] -10.2% | [3] -43.3% | [9] -71.8% | [13] -0.169% | [14] -65.2% | [15] -37.8% | [16] -22.6%

CN[C@@H]1C[C@H]2O[C@@](C)([C@@H]1OC)n1c3ccccc3c3c4c(c5c6ccccc6n2c5c31)C(=O)N[C@H]4O
active: [1] -16.8% | [2] -16.7% | [3] -98.9% | [4] -34.4% | [5] -85.3% | [6] 4.43% | [7] -98.9% | [8] -63.1% | [9] -85.5% | [10] -61.3% | [11] -4.21% | [12] -38.7% | [13] -64.4% | [14] -34% | [19] 5.01% | [15] -59.7% | [17] 0.26% | [18] 0.831%

C=CCN(/C=C1/C(=O)O[C@H](COC)[C@@]2(C)C1=C(O)C(=O)C1=C2[C@H](OC(C)=O)C[C@]2(C)C(=O)CC[C@@H]12)CC=C
inactive: [1] 24.2% | [2] 13.7% | [4] 26.2% | [5] 21.1% | [6] 18.6% | [9] 20.3% | [10] 24.4% | [11] 21.8% | [12] 30.2% | [17] 12.8%
active: [3] -25.3% | [7] 7.65% | [8] -21% | [13] 3.12% | [14] 3.59% | [15] 8.92% | [16] -66.8% | [18] -2.31%

C#Cc1cccc(Nc2ncnc3cc(OCCOC)c(OCCOC)cc23)c1
inactive: [1] 39.3% | [2] 53.2% | [3] 71.6% | [4] 79.8% | [5] 68.8% | [6] 73.4% | [7] 77.1% | [8] 50.9% | [9] 47.2% | [10] 86.8% | [11] 39.6% | [12] 50.5% | [13] 17.3% | [19] 11.3% | [17] 71.2% | [18] 56.1%
active: [14] -6.62% | [15] 6.29%

CC(=O)CC1CCCC1c1ccc2ccccc2c1 (centres undefined)
inactive: [1] 103% | [2] 95.8% | [3] 93.8% | [4] 104% | [5] 94.4% | [6] 91.9% | [7] 101% | [8] 99.6% | [9] 97.8% | [10] 103% | [11] 102% | [12] 105% | [13] 84.7% | [14] 91.5% | [19] 101% | [15] 98.6% | [17] 97.6% | [18] 99.2%

CCCCCCCCCNCCCCCCCCC
active: [2] 0.373%
inactive: [1] 32.4% | [3] 67.2% | [4] 82.2% | [5] 49% | [6] 59.4% | [7] 54.1% | [8] 83.2% | [9] 41.9% | [10] 43.5% | [11] 81.9% | [12] 59.5% | [13] 36.4% | [14] 70.4% | [15] 42% | [16] 88.9% | [17] 23.7% | [18] 49.7%

O=C(Nc1cccc(Cl)c1)Nc1ncc(CCNc2ncnc3ccsc23)s1
active: [6] 8.62% | [7] -52% | [8] -24.7% | [18] -4.94%
inactive: [1] 22.9% | [2] 19.7% | [3] 25.6% | [4] 64.9% | [5] 38.4% | [9] 16.4% | [10] 33.5% | [11] 34.5% | [12] 53.7% | [13] 27.5% | [14] 28.9% | [15] 21.7% | [16] 29.3% | [17] 10.1%

COc1cc2ncnc(Nc3cccc(Cl)c3F)c2cc1OC(=O)N1CCN(C)C[C@H]1C
inactive: [1] 75.1% | [2] 53.9% | [3] 71% | [4] 83.4% | [5] 75.8% | [6] 64.4% | [7] 81.3% | [8] 77.3% | [9] 79.6% | [10] 87.3% | [11] 57.8% | [12] 50.1% | [13] 41.6% | [14] 28.1% | [19] 19.5% | [15] 43.2% | [17] 74.7% | [18] 67.7%
